In PubChem BioAssay AID1159580 (chemical genetic matrix, 2015):
Where “and” joins values, the source holds several entries; their conditions need not be identical. Equal entries are not always repeated. About 2,000 (36%) of roughly 5,500 compounds were called active. Roughly 18% stayed inconclusive and do not appear here. Rule as the data show it: active = normalized growth mostly below about 0.91 (no sharp cut-off); inconclusive = no clear call, values can overlap the other calls; inactive = mostly above about 0.92. This is one part of the list.

Test: chemical genetic growth profiling, strain panel (AID 1159580);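 also: tested at 20 µM; growth read once vehicle control cultures reached saturation at 30 °C; 1 = growth at the plate median or of vehicle wells; lower values mean less growth of the strain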
Conditions: S. cerevisiae deletion strains, growth OD

Measured: normalized growth

CNC(C)(C)Cc1ccccc1
inactive: locus YAL013W, strain DEP1, hits give low values 1.01 | locus YAL021C, strain ccr4, hits give low values 0.997 | locus YAL026C, strain drs2, hits give low values 1.01 | locus YAL030W, strain snc1, hits give low values 1.01 | locus YBL061C, strain skt5, hits give low values 1.02 | locus YBR009C, strain hhf1, hits give low values 1.02 | locus YBR021W, strain FUR4, hits give low values 1.01 | locus YBR023C, strain chs3, hits give low values 1.02 | locus YBR171W, strain sec66, hits give low values 1.02 | locus YBR229C, strain ROT2, hits give low values 1.01 | locus YBR231C, strain swc5, hits give low values 1.02 | locus YBR279W, strain paf1, hits give low values 1.01 | locus YCL011C, strain gbp2, hits give low values 1.02 | locus YCL016C, strain dcc1, hits give low values 1.02 | locus YCL029C, strain bik1, hits give low values 1 | locus YCL061C, strain MRC1, hits give low values 1.01 | locus YCL069W, strain vba3, hits give low values 1.01 | locus YCR088W, strain abp1, hits give low values 1.01 | locus YDL005C, strain med2, hits give low values 1.02 | locus YDL035C, strain GPR1, hits give low values 1.02 | locus YDL040C, strain nat1, hits give low values 1.01 | locus YDL074C, strain BRE1, hits give low values 0.988 | locus YDL101C, strain DUN1, hits give low values 1.01 | locus YDL134C, strain PPH21, hits give low values 1.02 | locus YDL185W, strain tfp1, hits give low values 1.01 | locus YDL192W, strain arf1, hits give low values 1 | locus YDR001C, strain nth1, hits give low values 1 | locus YDR069C, strain doa4, hits give low values 1.02 | locus YDR101C, strain arx1, hits give low values 1.02 | locus YDR137W, strain rgp1, hits give low values 0.958 | locus YDR150W, strain NUM1, hits give low values 1 | locus YDR159W, strain sac3, hits give low values 1 | locus YDR162C, strain NBP2, hits give low values 1.02 | locus YDR195W, strain ref2 1.02 | locus YDR297W, strain sur2, hits give low values 1.02 | locus YDR318W, strain mcm21, hits give low values 1.02 | locus YDR334W, strain swr1, hits give low values 0.991 | locus YDR335W, strain msn5, hits give low values 1.01 | locus YDR388W, hits give low values 1.01 | locus YDR392W, strain spt3, hits give low values 1.01 | locus YDR502C, strain sam2, hits give low values 0.993 | locus YEL003W, strain gim4, hits give low values 1.01 | locus YEL037C, strain rad23, hits give low values 1.01 | locus YEL061C, strain CIN8 (second series), hits give low values 1 | locus YEL061C, strain CIN8, hits give low values 1 | locus YER015W, strain faa2, hits give low values 1.02 | locus YER016W, strain bim1, hits give low values 1.01 | locus YER110C, hits give low values 0.999 | locus YER111C, strain swi4, hits give low values 0.988 | locus YER155C, strain BEM2 (second series), hits give low values 0.996 | locus YER155C, strain BEM2, hits give low values 1.01 | locus YER167W, strain BCK2, hits give low values 1.03 | locus YFR010W, strain ubp6, hits give low values 1.02 | locus YGL078C, strain dbp3, hits give low values 0.998 | locus YGL086W, strain mad1, hits give low values 0.997 | locus YGL167C, strain pmr1, hits give low values 1.01 | locus YGL173C, strain kem1, hits give low values 1.02 | locus YGL227W, strain vid30, hits give low values 1.02 | locus YGL240W, strain doc1, hits give low values 1.02 | locus YGL248W, strain PDE1, hits give low values 0.996 | locus YGL253W, strain hxk2, hits give low values 1.03 | locus YGR078C, strain PAC10, hits give low values 0.994 | locus YGR135W, strain pre9, hits give low values 1.03 | locus YGR252W, strain gcn5, hits give low values 1 | locus YHR013C, strain ard1, hits give low values 1.04 | locus YHR027C, strain rpn1, hits give low values 1.02 | locus YHR030C, strain SLT2, hits give low values 1.01 and 1.04 | locus YHR079C, strain IRE1 (second series), hits give low values 1 | locus YHR079C, strain IRE1, hits give low values 1.04 | locus YHR094C, strain hxt1, hits give low values 1 | locus YHR129C, strain ARP1, hits give low values 1.01 | locus YHR142W, strain chs7, hits give low values 1.01 | locus YHR200W, strain rpn10, hits give low values 1.01 | locus YIL066C, strain RNR3, hits give low values 1 | locus YIL073C, strain SPO22, hits give low values 1.06 | locus YIL125W, strain kgd1, hits give low values 0.996 | locus YIR030C, strain dcg1, hits give low values 1.01 | locus YJL092W, strain hpr5, hits give low values 1.01 | locus YJL095W, strain BCK1 (second series), hits give low values 1.01 | locus YJL095W, strain BCK1, hits give low values 0.99 and 1.04 | locus YJL115W, strain asf1, hits give low values 1.01 | locus YJL129C, strain trk1, hits give low values 0.983 | locus YJL134W, strain LCB3, hits give low values 1.01 | locus YJL154C, strain vps35, hits give low values 1 | locus YJL164C, strain tpk1, hits give low values 1.02 | locus YJL166W, strain qcr8, hits give low values 1.02 | locus YJL168C, strain set2, hits give low values 1 | locus YJL187C, strain SWE1 (second series), hits give low values 0.986 | locus YJL187C, strain SWE1, hits give low values 1.02
